PubChem BioAssay AID652141 (The Scripps Research Institute Molecular Screening Center, 2013)
About 4,500 (80%) of roughly 5,600 compounds were called active. The set was probably picked from earlier hits. A selection follows. A number with no mark means an inactive call. Cut-off read from the data, not from the text of the source: active = inhibition above about 10%; inactive = the rest.

Test: inhibition of coupled GDH and TPI enzymes – biochemical, fluorescence, high throughput, artefact control for M. tuberculosis FBA inhibitor project (AID 652141)
Details: GDH-TPI coupled enzyme counterscreen, at 1 µM, active compounds read high

| Structure (SMILES) | inhibition |
| --- | --- |
| CCC(=O)Nc1c(S(=O)(=O)c2ccccc2)c2nc3ccccc3nc2n1Cc1ccccc1 | 150% (active) |
| CCCC/C=C/c1cccc2nncn12 | 54% (active) |
| Cc1cc(OCC(=O)NCC(O)c2ccccc2)c2c(C)c(C)c(=O)oc2c1 (stereo not given) | 187% (active) |
| Cn1cccc1-c1nc2ccccc2n1C | 9.72% |
| Cc1cc(S(=O)(=O)c2cc3ccc(O)c(C)c3oc2=O)ccc1F | 40.8% (active) |
| CN1C(=O)c2ccc(NC(=O)C3CCCCC3)cc2C1=O | -2.4% |
| COc1nc(N=C(N)N)nc2c(C)cccc12 | 83.6% (active) |
| COc1cc(/C=C/c2ccc(/C=C/c3cc(OC)c(OC)c(OC)c3)cc2)cc(OC)c1OC | 11.4% (active) |
| CC(C)(C)NC(=O)COc1ccc(CNc2ccc3[nH]c(=O)[nH]c3c2)cc1 | 2.64% |
| CC1=CC2=NC(=O)CC(C)(C(=O)N(CC(=O)NC(C)(C)C)Cc3ccccc3)N2C=C1 (stereo not given) | 4.57% |
| Cc1ccn2c(c1)nc(=O)c1cc(S(=O)(=O)N3CCC(C)CC3)ccc12 | -0.78% |
| Nc1nc2n(n1)C(c1ccco1)CC(c1ccc(Cl)c(Cl)c1)N2 (stereo not given) | 199% (active) |
| COc1ccc(-c2cc(C(=O)N(C)Cc3ccccc3)c3ccccc3n2)cc1 | -2.5% |
| Cc1ccc2nc(/C(C#N)=C\c3ccc(OC(=O)c4cccs4)cc3)[nH]c2c1 | 39% (active) |
| O=C(Nc1ccc2nccnc2c1)c1ccco1 | 515% [above what the read-out allows, likely interference] (active) |
| Cc1noc(C)c1COc1ccc2ccc(=O)oc2c1 | 42.7% (active) |
| COCc1cc(=O)[nH]c2cc(NC(=O)C(F)(F)F)c(C)cc12 | 67.2% (active) |
| CC(=O)Nc1ccc(-c2nc3ccccc3o2)cc1 | -2.16% |
| CCN(C(=O)COC(=O)c1ccc(COc2ccc3c(C)cc(=O)oc3c2)cc1)C1CCS(=O)(=O)C1 (stereo not given) | -0.6% |
| COc1cc(OC)cc(C(=O)Nc2ccc(-c3nc4ccccc4o3)c(O)c2)c1 | 135% (active) |
| O=C(Nc1ccc(-c2nnc(-c3ccccc3)o2)cc1)C1CCCO1 (stereo not given) | -0.52% |
| CCCS(=O)(=O)Nc1c(C(=O)O)[nH]c2ccccc12 | 48.1% (active) |
| CC1(C(=O)NCc2ccco2)Cc2c(-c3ccc4c(c3)OCO4)ccnc2O1 (stereo not given) | -4.87% |
| Cc1cc(C)c(-c2c(O)c3ccccc3n(C)c2=O)c(C)c1 | 61.1% (active) |

| Structure (SMILES) | inhibition |
| --- | --- |
| NC(=O)C1CCN(C(=O)COc2ccc3c4c(c(=O)oc3c2)CCC4)CC1 | -5.33% |
| C#Cc1cc(N2CCN(C(=O)c3ccoc3)CC2)n2nc(-c3cccc(Cl)c3)cc2n1 | 73.9% (active) |
| N#Cc1c(N)n(CCOC(=O)c2ccc(Cl)cc2)c2nc3ccccc3nc12 | 27.5% (active) |
| Fc1ccc(N2N=C(c3cccs3)CC2c2ccco2)c(F)c1 (stereo not given) | -3.03% |
| CCOC(=O)N1CCN(C(=O)c2cc3c(ccc4ccccc43)oc2=O)CC1 | -8.26% |
| CN(C)c1ccc(/C=N/NC(=O)C(O)c2ccc(Br)cc2)cc1 (stereo not given) | 64% (active) |
| CN1CCN(CCCNC(=O)c2ccc(/C=C3\Oc4ccccc4N(Cc4ccc(Cl)cc4)C3=O)cc2)CC1 | -4.56% |
| COc1ccc(C2CC(c3cccs3)=NN2c2ccc(F)cc2)cc1OC (stereo not given) | 71.1% (active) |
| COC(=O)c1noc(C)c1-c1ccnn1C(=O)c1ccc(Cl)cc1 | 38.9% (active) |
| CCOc1c2ccc(C(=O)NCc3ccc(OC(F)(F)F)cc3)cc2nn1C | 79.5% (active) |
| CCC1C(=O)c2ccccc2N(C)C1=O (stereo not given) | -6.39% |
| O=C(Nc1nncs1)c1ccccc1NS(=O)(=O)c1cccs1 | 115% (active) |
| O=C(Nc1ncc2c(n1)-c1ccccc1OC2)c1ccc(Cl)cc1 | 82.3% (active) |
| Cc1c(CCC(=O)O)c(=O)oc2cc(OCc3ccc(Br)cc3)ccc12 | 1.56% |
| COCCNc1nc(-n2nc(C)cc2C)nc2sc3c(c12)CCCC3 | 97.7% (active) |
| COc1ccc2[nH]c3ccc(OC)cc3c2c1 | 198% (active) |
| c1ccc2c(NC3C4CC5CC(C4)CC3C5)nc(N3CCOCC3)nc2c1 (stereo not given) | 95.8% (active) |
| Oc1ccc(Br)cc1C=Nc1ccc2[nH]ncc2c1 | 51.6% (active) |
| CCCc1cc(=O)oc2c(C)c(OCC(=O)N3CCC(C(=O)O)CC3)ccc12 | -7.26% |
| CN(C(=O)COc1ccccc1)c1nnc(-c2ccncc2)s1 | 513% [above what the read-out allows, likely interference] (active) |
| O=C(NCCN1CCN(Cc2ccccc2)CC1)c1cc2c(=O)[nH]c3ccccc3c2s1 | 125% (active) |
| Cc1c(OC(C)C(=O)N[C@@H](Cc2ccccc2)C(=O)O)ccc2c3c(c(=O)oc12)CCCC3 (stereo not given in full) | -2.05% |
| CCCc1nc2oc3c(=O)[nH]cnc3c2c2c1COC(C)(C)C2 | 101% (active) |
| CC(OC(=O)c1ccccc1NCCO)C(=O)Nc1ccnn1C(C)C (stereo not given) | 83.3% (active) |

| Structure (SMILES) | inhibition |
| --- | --- |
| Brc1cnc2ccccc2c1N1CCCCC1 | 60.2% (active) |
| O=C1OCCN1C(=O)[C@H]1[C@H](c2ccc(F)cc2)C(c2ccccc2)=NN1c1ccc(Br)cc1 | 38.6% (active) |
| CN1C(=O)c2ccc(NC(=O)c3c(F)c(F)c(F)c(F)c3F)cc2C1=O | 651% [above what the read-out allows, likely interference] (active) |
| CCOC(=O)N1CCC(NC(=O)c2cnn3ccccc23)CC1 | 33.9% (active) |
| CC(C)(C)C(=O)Nc1cccc(-c2ccc[nH]2)n1 | 71% (active) |
| Cc1nc(COc2cc3oc(=O)cc(C)c3cc2Cl)cs1 | 171% (active) |
| COc1ccc(-n2cc(CN(C)Cc3n[nH]c(=O)[nH]3)c(-c3cccc(F)c3)n2)cc1 | 37.4% (active) |
| CC(C)CN1CCNC(=O)C1CC(=O)N(C)CC1CCOCC1 (stereo not given) | 106% (active) |
| COc1ccccc1-c1oc2ccccc2c1C#CCCCCO | 145% (active) |
| Cc1nn(-c2ccccc2)nc1C(=O)OCC(=O)N1CCCCC1C (stereo not given) | -3.64% |
| O=C(NCc1ccccc1)c1onc(CSc2nc3ccccc3[nH]2)c1C(=O)NCc1ccccc1 | 55.8% (active) |
| CCN1CCN(C(=O)c2cc3cc4ccc(OC)cc4nc3s2)CC1 | 74.1% (active) |
| COc1ccc2nc(-c3ccccn3)ccc2c1 | 93.8% (active) |
| CCSc1nnc(-c2cc3c(s2)-c2ccccc2CC3)o1 | 53.8% (active) |
| COc1ccc(-c2ccc(C(=O)NC(C)C)c3occc23)c(C)c1 | 86.3% (active) |
| COc1cccc2[nH]c(C(=O)NCCc3ccccc3)cc12 | 961% [above what the read-out allows, likely interference] (active) |
| Cc1coc2c1c(C)cc1oc(=O)c(CC(=O)NCC(=O)N[C@H](C(=O)O)C(C)C)c(C)c12 | 49.8% (active) |
| COc1ccc2c(c1)cc1n2CCN=C1NN | 89.8% (active) |
| COCC(C)OC(=O)c1c(N)n(CCCN2CCOCC2)c2nc3ccccc3nc12 (stereo not given) | -2.55% |
| Cc1cc(C)c2nc3nc(C)cc(C)c3c(N)c2c1 | 22.9% (active) |
| O=c1oc2ccccc2cc1-c1cn(-c2ccccc2)c(=S)[nH]1 | 13.5% (active) |
| CN(C)CCCn1c(N)c(C#N)c2nc(C#N)c(C#N)nc21 | 76.3% (active) |
| Cc1ccsc1C(=O)N[C@@H](C)c1nnc2ccccn12 | 110% (active) |
| O=C(NCCN1CCOCC1)c1cc(-c2cccs2)nc2ccccc12 | -3.18% |

| Structure (SMILES) | inhibition |
| --- | --- |
| COc1cccc2sc3cc(NCC[C@@H]4CCCN4C)ccc3c(=O)c12 | 69.2% (active) |
| Cc1nc2c(-c3ccccc3)c(C)[nH]n2c(=O)c1Cl | 81.2% (active) |
| COc1cc2nc(N3CCN(C(=O)[C@@H]4CCCO4)CC3)nc(N)c2cc1OC | 81.7% (active) |
| COc1cccc(NC(=O)CN(C)C(=O)/C=C/c2cc(OC)ccc2OC)c1 | 82.6% (active) |
| CCOc1ccc(-c2nnc(-c3ccco3)o2)cc1 | 65% (active) |
| CN1c2ccc(C=O)c3c(C=O)ccc(c23)N(C)C1(C)C | 19.9% (active) |
| COC(=O)c1c(C)c(C)nc(N)c1C#N | 49.5% (active) |
| N#CC1(Nc2ccc3c4c(cccc24)CC3)CCCCC1 | 103% (active) |
| C=CCc1c(C)nc2cc(-c3ccccc3)[nH]n2c1=O | 49.2% (active) |
| Cn1c(-c2ccco2)nc2cc3ccccc3cc21 | 36.5% (active) |
| CC(=O)c1sc2nc(SCC(=O)N3CCCCC3)[nH]c(=O)c2c1C | 55.4% (active) |
| CCOC(=O)COc1nc(C)cc(C(F)(F)F)c1C#N | 36.8% (active) |
| CCOC(=O)Cn1c(=O)n(Cc2ccc(OC)cc2)c(=O)c2cccnc21 | 730% [above what the read-out allows, likely interference] (active) |
| OC[C@@H]1CN(Cc2cccs2)C[C@H](n2cnc3c(Nc4ccccc4)ncnc32)O1 | 64.2% (active) |
| COc1cc(C(F)(F)F)nc2c(Br)c(C(C)(C)C)nn12 | 47.7% (active) |
| COC(=O)c1c(-c2ccsc2)oc2ccc(-c3cc(OC)c(OC)c(OC)c3)cc12 | -4.81% |
| COc1ccccc1N1N=C(c2cccs2)CC1c1ccccc1 (stereo not given) | 46.6% (active) |
| CC(C)OCCCNc1ncnc2c1[nH]c1ccc(F)cc12 | 97.1% (active) |
| CCCNC(=O)c1c(N)n(-c2ccc(S(N)(=O)=O)cc2)c2nc3ccccc3nc12 | 3.87% |
| CS(=O)(=O)Nc1ccc(C2=NN(S(C)(=O)=O)C(c3cccs3)C2)cc1 (stereo not given) | -3.93% |
| CC(Nc1nc(N2CCOCC2)nc2ccccc12)c1ccccc1 (stereo not given) | 31% (active) |
| COCCN(CCOC)c1nc(N)c2c(N)nc3c(c2c1C#N)CC(=O)N3Cc1ccc(Cl)cc1 | 79% (active) |
| CCOC(=O)CSc1nc2c(c(=O)n(Cc3ccccc3Cl)c(=O)n2C)n1C | 28.5% (active) |
